Pf growth 48h = Primary qHTS for delayed death inhibitors of the malarial parasite plastid, 48 hour incubation. P. falciparum luciferase growth in erythrocytes, 48 h. Potency, µM (titrated, usually from 28.7 µM), inactives show at the highest dose activity change, negative = inhibition, hits mostly inhibitors. AID 504832, 2011. 5.9% of 310,000 active; also: potency is read from the fitted curve at half-maximal effect; % is scaled to controls: 0 for no effect and ±100 for the full control effect
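Growth was read as firefly luciferase luminescence after a 48 h, 37 C, 5% CO2 exposure of compounds to reporter-bearing P. falciparum cultures (0.1% parasitemia, 2% hematocrit final) in Albumax-supplemented RPMI 1640.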
HCV inhibitor = qHTS Assay for Inhibitors of Hepatitis C Virus (HCV); Huh7.5.1 HCVcc-Cre infection, luciferase reporter, 44 h; 3.4% of 340,000 active; AID 651820, 2012; Potency, µM (top dose mostly 41.8 µM), for inactives: top-dose activity change, negative = inhibition, usual class: inhibitors; also: potency is read from the fitted curve at half-maximal effect; % is scaled to controls: 0 for no effect and ±100 for the full control effect
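Whole-lifecycle infectious HCVcc-Cre system; cells 1,000/well, compound then virus (~0.5 moi) added 4 h after plating, 44 h culture. Luciferase read 15 sec following 15 min substrate incubation, room temp.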
AMA1 RON2 block = qHTS for Inhibitors of AMA1-RON; Towards Development of Antimalarial Drug Lead: Primary Screen. Plasmodium falciparum AMA1 (3D7) - RON2 peptide interaction. AlphaScreen AMA1-biotinylated RON2 peptide binding. Potency, µM (highest dose often 58.2 µM), without a hit: top-dose activity change, negative = inhibition, most hits filed as inhibitors. 0.2% of 360,000 active;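 also: potency is read from the fitted curve at half-maximal effect; 0% = vehicle wells and -100% = peptide control; nearly all actives have a fitted effect of over 45% in size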
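AMA1 (3D7) with his tag at 25 nM final met compounds first, then biotinylated RON2 peptide at 25 nM; detection used donor plus acceptor beads, 10 µg/mL apiece, read by AlphaScreen after 30 min at room temperature.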
NS1 inh = qHTS Assay for Inhibitors of Influenza NS1 Protein Function. Potency, µM (highest dose often 46.1 µM), for inactives: top-dose activity, positive = more growth. 0.4% of 270,000 active. AID 2326, 2010; calls by dose curve; also: potency is read from the fitted curve at half-maximal effect; actives are rising curves; nearly all actives have a fitted effect of over 50% in size
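S. cerevisiae expressing influenza A NS1, grown in glucose, washed, then diluted 1:100 into pH 6.0 -URA galactose medium with 23 nl compound. Growth recovery read as OD600; NS1-free strain serves as control.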
SARS PLP yeast = qHTS of Yeast-based Assay for SARS-CoV PLP. S. cerevisiae expressing SARS-CoV PLpro, growth rescue. Potency, µM (highest dose often 32.9 µM), for inactives: top-dose activity, positive = growth rescue, actives largely listed as activators. 0.19% of 330,000 active. AID 485353, 2010; calls by dose curve; also: potency is read from the fitted curve at half-maximal effect; 0% is about no effect; nearly all actives have a fitted effect of over 55% in size
Pf growth 96h = Primary qHTS for delayed death inhibitors of the malarial parasite plastid, 96 hour incubation. 6.9% of 320,000 active. Potency, µM (highest dose often 28.7 µM), for the others: at the highest dose activity change, negative = inhibition, most hits filed as inhibitors. AID 504834, 2011. P. falciparum luciferase reporter growth, 96 h; also: potency is read from the fitted curve at half-maximal effect; % is scaled to controls: 0 for no effect and ±100 for the full control effect
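96 h incubation, 37 C, 5% CO2, of luciferase-reporter P. falciparum-infected RBCs (2% hematocrit, 0.05% parasitemia final) with test compounds; endpoint luminescence.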
Flu NS1 inh = Assay for Inhibitors of Influenza NS1 Protein Function: Hit Validation | influenza NS1 function cell assay, 15-point titration | activity change, negative = inhibition, % at 32.9 µM | 1,400 tested, under 10 active | shares compounds with NS1 inh; calls by dose curve; also: 0% is about no effect
Flu PR8 replic = Assay for Inhibitors of Influenza NS1 Protein Function: Influenza virus replication assay in MDCK cells infected with virus A/PR/8/34. shares compounds with NS1 inh. MDCK infected influenza A/PR/8/34, virus titer TCID50; active compounds read low. virus titer (log TCID50), log10 TCID50 at 5 µM. 30% of 95 active. AID 504647, 2011; call rule not given here
Starred values were filed as active, the others as inactive; ? = inconclusive; · = not tested or not shown; [ ] = another dose, or the depositor's remark. This is a sample that favours compounds with a hit; in the whole collection about 12% have one here. Unless noted, calls follow the shape of the dose curve; as a rule, active = well fitted curve in the direction sought with a large enough effect; inconclusive = small, poorly fitted or top-dose-only effect, or another doubt; inactive = no such curve, though single readings can be large; an effect the other way counts as inactive or inconclusive.

SMILES | Pf growth 48h | HCV inhibitor | AMA1 RON2 block | NS1 inh | SARS PLP yeast | Pf growth 96h | Flu NS1 inh | others
CCN1CCN(Cc2c(O)ccc3c2O/C(=C\C=C\c2ccccc2)C3=O)CC1 | 1.7µM* | ? | -7% | 10µM* | -3% | ? | -35
CCC(CC)c1nnc(NC(=O)c2cccc(S(=O)(=O)N3CCc4ccccc43)c2)s1 | 15µM* | 17% | 16% | 8.9µM* | 1% | ? | 0
COc1ccccc1NC(=O)N(Cc1ccco1)Cc1cc2c(C)ccc(C)c2[nH]c1=O | ? | ? | 17% | 15% | 12% | 28% | ·
CCOC(=O)c1ccc(N2C(=O)c3n[nH]c(C)c3C2c2ccc(OC)cc2OC)cc1 (stereo unspecified) | ? | 4% | 5% | 5µM* | 10% | 12µM* | -9
Cc1cccc(NC(=O)CSc2nnc([C@@H](N)Cc3c[nH]c4ccccc34)o2)c1C | ? | -4% | 64% | 11µM* | 2% | 1.7µM* | 15
CCN(CC)CCNC(=O)C(=O)Nc1cc2c3c(c1)CCC(=O)N3CCC2 | 5% | -10% | 5% | -15% | 3% | 23% | ·
CCN1/C(=C2\C(=O)N(C)C(=S)N2C)C=Cc2ccccc21 | ? | -6% | ? | -11% | -30% | 38% | ·
CC(=O)N1CCN=C1SCc1ccccc1F | 1% | 0% | 6% | 1.3µM* | 2% | -59% | 5
COc1ccccc1C(=O)Nn1c(C)nc2ccccc2c1=O | · | 6% | -5% | 2% | 0% | 9% | ·
CN(Cc1ccccn1)C(=O)C1CCC(=O)N(CCc2ccc(Cl)cc2)C1 (stereo unspecified) | 0% | 11% | -3% | -7% | 3% | 1% | ·
NC(=O)c1c(/N=C/c2cccs2)sc2c1CCCC2 | 53% | 2% | 4% | -1% | -1% | 55% | ·
COc1ccc(NS(=O)(=O)c2cc(C(=O)N3CCN(C(C)=O)CC3)ccc2Cl)cc1 | 13% | 0% | -7% | · | 3% | ? | ·
Cc1ccc(/C(O)=C2/C(=O)C(=O)N(CCN3CCOCC3)C2c2cccnc2)cc1 (stereo unspecified) | 5% | 5% | 0% | 11% | 16% | ? | ·
CC1(C)Cc2c(sc3ncnc(NNC(=S)NCc4ccccc4)c23)CO1 | -19% | ? | 76% | 11µM* | 1% | ? | -8
Cc1cccc(Nc2nnc(SC/C(O)=C(\C#N)c3nc4ccccc4[nH]3)s2)c1 | ? | -10% | 96% | 13µM* | 1% | ? | 11
O=C(NC1CCCCC1)N1CCC(c2nc3ccccc3[nH]2)CC1 | -7% | -2% | 68% | -1% | 13% | -9% | ·
Cc1ccc2nc(-c3cc(-c4ccccc4)no3)cn2c1 | 163% | -2% | -12% | -25% | -2% | 251% | ·
COc1ccc(-c2[nH]c3ccccc3c2SCCNC(=O)c2cc3ccccc3oc2=O)cc1 | -19% | 5%[8.37 µM] | -8% | 10µM* | 7% | 9.3µM* | 2
COc1ccc(Cn2nnnc2CN2CCC(O)(c3ccc(F)cc3)CC2)cc1 | -2% | 28% | -8% | 5% | 1% | -57% | ·
CCc1cccc(NS(=O)(=O)c2ccc3c(c2)oc(=O)n3C)c1 | 2% | -25% | -5% | -15% | 0% | · | ·

Screening results as filed in PubChem BioAssay.
